The campaign covered roughly 5,600 compounds. About 390 (7%) showed an effect of 50% or more. The full list was thinned out, with strong results kept by preference.

For assay [1], the target named is T1, Protein deacetylase HDAC6 (Homo sapiens) (UniProt Q9UBN7).
T1 sequence (whole entry): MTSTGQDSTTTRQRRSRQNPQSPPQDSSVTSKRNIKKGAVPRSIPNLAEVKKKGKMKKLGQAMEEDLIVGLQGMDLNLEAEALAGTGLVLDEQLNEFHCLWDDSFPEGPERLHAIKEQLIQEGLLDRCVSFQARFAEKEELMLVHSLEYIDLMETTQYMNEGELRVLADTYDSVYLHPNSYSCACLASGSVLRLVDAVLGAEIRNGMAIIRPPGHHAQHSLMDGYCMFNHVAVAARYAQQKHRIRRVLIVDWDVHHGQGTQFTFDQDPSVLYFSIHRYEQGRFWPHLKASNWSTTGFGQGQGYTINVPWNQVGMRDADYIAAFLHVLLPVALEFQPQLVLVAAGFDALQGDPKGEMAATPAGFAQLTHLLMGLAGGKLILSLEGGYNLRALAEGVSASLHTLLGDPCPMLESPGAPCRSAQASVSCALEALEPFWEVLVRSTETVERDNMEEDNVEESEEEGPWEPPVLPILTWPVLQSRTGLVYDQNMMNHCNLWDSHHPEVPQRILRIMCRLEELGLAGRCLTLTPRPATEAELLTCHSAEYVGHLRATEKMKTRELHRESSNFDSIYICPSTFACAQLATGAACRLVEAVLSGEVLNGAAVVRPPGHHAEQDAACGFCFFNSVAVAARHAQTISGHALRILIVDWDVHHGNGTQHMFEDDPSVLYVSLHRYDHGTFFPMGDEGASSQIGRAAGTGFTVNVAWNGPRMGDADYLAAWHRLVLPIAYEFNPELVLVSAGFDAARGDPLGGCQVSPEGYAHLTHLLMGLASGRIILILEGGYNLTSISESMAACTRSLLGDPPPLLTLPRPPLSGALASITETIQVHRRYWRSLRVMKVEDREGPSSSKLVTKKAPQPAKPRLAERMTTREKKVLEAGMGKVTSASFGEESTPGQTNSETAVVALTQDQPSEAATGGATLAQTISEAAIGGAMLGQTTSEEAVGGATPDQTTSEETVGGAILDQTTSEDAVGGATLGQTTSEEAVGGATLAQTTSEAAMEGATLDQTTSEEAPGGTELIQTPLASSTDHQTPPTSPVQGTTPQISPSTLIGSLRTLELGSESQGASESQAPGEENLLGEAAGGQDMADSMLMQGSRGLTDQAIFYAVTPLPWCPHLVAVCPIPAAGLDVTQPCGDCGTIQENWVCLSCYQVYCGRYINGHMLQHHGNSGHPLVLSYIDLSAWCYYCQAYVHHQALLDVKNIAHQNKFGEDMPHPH
Conditions: at 10 µM.

Assay [2] addresses Protein deacetylase HDAC6 (Homo sapiens) (UniProt Q9UBN7). The settings on record: at 10 µM. The source holds these as a separate data set.

The inhibition is the drop in the measured response relative to a control, in per cent. Take `CCCCCCCC/C=C\CCCCCCCC(=O)NCCc1ccc(O)c(O)c1`: the inhibition in assay [1] was 29.4%.

`[K+]`: in assay [1], the inhibition is 17.5%.

`CCN(CC)CCCCN1c2ccccc2Oc2ccc(Cl)cc21`: in assay [1], the inhibition was 22.7%.

Consider `O=C1Nc2ccccc2/C1=C1/Nc2ccccc2/C1=N\O`, for which, in assay [1], the inhibition amounted to 100%.

Take `CNc1cc2[nH]c(=O)n(-c3ccc(NC(=O)NS(=O)(=O)c4ccc(Cl)s4)cc3)c(=O)c2cc1F`: the inhibition in assay [1] was found to be 32.7%.

Regarding `CC(C)C[C@H](NC(=O)N1CCCCCC1)C(=O)N[C@H](Cc1cn(C)c2ccccc12)C(=O)N[C@H](Cc1ccccn1)C(=O)O`, in assay [1], the inhibition stood at -8.82%.

For `CC(=O)Nc1cccc(Nc2ncnc(N3CCC(OCc4ccc(OC(F)(F)F)cc4)CC3)n2)c1C`, the inhibition in assay [1] was determined as 22.4%.

Take `O=C(O)C1CCCN(CCC=C(c2ccccc2)c2ccccc2)C1` (centres undefined): the inhibition in assay [1] stood at 18.1%.

Turning to `O=c1c(O[C@@H]2O[C@H](CO)[C@H](O)[C@H](O)[C@H]2O)c(-c2ccc(O)c(O)c2)oc2cc(O)cc(O)c12`, the inhibition in assay [1] worked out at 28.9%.

Consider `OCCOCCN1CCN(C(c2ccccc2)c2ccc(Cl)cc2)CC1` (centres undefined), for which, in assay [1], the inhibition stood at 89.5%.

For `CC1=C(/C=C/C(C)=C/C=C/C(C)CC=O)C(C)(C)CCC1` (centres undefined), in assay [1], the inhibition stood at 0.68%.

`N#C/C(=C\c1ccc(O)c(O)c1)C(=O)NCc1ccccc1`: in assay [1], the inhibition was 53%.

With `C[C@@H]1O[C@@H](O[C@H]2[C@H](Oc3cc(O)c4c(c3)O[C@H](c3ccc(O)cc3)CC4=O)O[C@H](CO)[C@@H](O)[C@@H]2O)[C@H](O)[C@H](O)[C@H]1O`, in assay [1], the inhibition was 11.8%.

With `CN1CCN(c2ccc(/C=C(\C#N)c3ccccc3Br)cc2)CC1`, in assay [1], the inhibition was found to be -8.48%.

Regarding “BISMUTH SUBCITRATE POTASSIUM, CHEMBL1201186”, the inhibition in assay [2] was 16.3%.

Take `CC(C)C[C@@H](C(=O)N[C@H](C(=O)OC1CCCC1)c1ccccc1)[C@H](O)C(=O)NO`: the inhibition in assay [1] was -7.78%.

Turning to `O=C(O)c1ccc(NC(=O)[C@H](Cc2ccc(O)cc2)NC(=O)c2ccccc2)cc1`, in assay [1], the inhibition turned out to be 10.6%.

`CC(C)(C)c1cc(C(=O)/C(C#N)=N/Nc2cccc(Cl)c2)no1`: in assay [1], the inhibition is 58.9%.

Regarding `N#CN=C(NCCCCCCOc1ccc(Cl)cc1)Nc1ccncc1`, in assay [1], the inhibition is -6.3%.

For `COc1cc([C@H]2Oc3cc([C@H]4Oc5cc(O)cc(O)c5C(=O)[C@@H]4O)ccc3O[C@@H]2CO)ccc1O`, the inhibition in assay [1] was determined as 15.7%.

`CC(C)=CCOc1ccc(/C=C/C(=O)c2ccc(OCC=C(C)C)cc2OCC(=O)O)cc1`: the inhibition in assay [1] is -0.94%.

As for `COc1ccc2[nH]c(-c3ccccc3)c(CCNC(C)=O)c2c1`, the inhibition in assay [1] is 9.99%.

In the case of `Nc1ccc(S(=O)(=O)O)cc1`, the inhibition in assay [1] worked out at 9.02%.

For the compound `COc1ccc(CNC(=O)c2cc(-c3cncc(C)c3)ncc2-c2nccs2)nc1OC`, the inhibition in assay [1] is 8.47%.

Turning to `N#Cc1cccc(C(=O)Nc2cc(-c3ccccc3)nn2-c2ccccc2)c1`, in assay [1], the inhibition is 70%.

In the case of `C/C(=N\NC(=O)[C@@H]1C(=O)NC[C@H]1c1ccccc1)c1cccc(Br)c1`, in assay [1], the inhibition was 17.4%.

As to `N#Cc1ncccn1`, the inhibition in assay [1] was -1.21%.

Turning to `O=C(OCC(O)CO)c1ccccc1Nc1ccnc2cc(Cl)ccc12` (centres undefined), the inhibition in assay [1] stood at 94.8%.

As for `CCCCC/N=c1/ccn(Cc2ccccc2)c2ccccc12`, the inhibition in assay [1] came out at -3.26%.

As to `CCCCOCCOc1nc(-c2ccc(C(=O)O)c(F)c2)sc1C`, the inhibition in assay [1] was 3.39%.

For the compound `CCOc1ccc(-n2c(C(C)N(Cc3cccnc3)C(=O)Cc3ccc(F)c(C(F)(F)F)c3)nc3ncccc3c2=O)cc1` (racemic), the inhibition in assay [1] came to -3.08%.

In the case of `CC[S+]([O-])c1nc(-c2cccc(OCc3ccccc3)c2)cc(C(F)(F)F)n1` (centres undefined), the inhibition in assay [1] was 21.6%.

As to `CCCNC(=O)N1N=C(c2ccc(N)cc2)c2cc3c(cc2C1C)OCO3` (centres undefined), the inhibition in assay [1] worked out at 26.2%.

In the case of `C[C@H]1CC[C@H](n2c3cnccc3c3cnc(Nc4ccc5c(n4)CCN(C(=O)CO)C5)nc32)CC1`, in assay [1], the inhibition stood at -9.6%.

As for `CCCCc1nc2ccn(CC(=O)N(C)C)c(=O)c2n1Cc1ccc(-c2ccccc2-c2nnn[nH]2)cc1`, the inhibition in assay [1] was determined as 0.96%.

Regarding `N=C(N)NCCC(=O)O`, in assay [1], the inhibition came to 1.27%.

With `N#Cc1ccc(N(Cc2ccc(Br)cc2)n2cnnc2)cc1`, in assay [1], the inhibition is 7.87%.

With `Cc1csc(-c2nnc(Nc3ccc(Oc4ncccc4-c4ccnc(N)n4)cc3)c3ccccc23)c1`, the inhibition in assay [1] came to 72.1%.

For `CN(C)Cc1ccc(S(=O)(=O)n2ccc(/C=C/C(=O)NO)c2)cc1`, the inhibition in assay [1] was 101%.

On to `CCCc1nc2c(C)cc(-c3nc4ccccc4n3C)cc2n1Cc1ccc(-c2ccccc2C(=O)O)cc1`, for which the inhibition in assay [1] was 65%.

On to `Cc1[nH]c(/C=C2\C(=O)Nc3ccccc32)c(C)c1CCC(=O)O`, for which the inhibition in assay [1] is 30.1%.

On to `c1ccc(N2CCN(CCCOc3ccc4c(c3)OCO4)CC2)cc1`, for which, in assay [1], the inhibition came to 8.38%.

Turning to `CC(C)(C)c1ccc(NC(=O)N2CCN(c3ncccc3Cl)CC2)cc1`, in assay [1], the inhibition turned out to be 24.7%.

As for `Cc1ccc2c(=O)c3ccccc3n(CCCN)c2c1C`, the inhibition in assay [1] amounted to 6.54%.

Take `O=C(N[C@@H]1CC[C@@H](c2cccc(F)c2F)CN(CC(F)(F)F)C1=O)N1CCC(n2c(=O)[nH]c3ncccc32)CC1`: in assay [1], the inhibition came to 21.5%.

Consider `Cc1cc(-c2ccc(/N=N/c3ccc4c(S(=O)(=O)O)cc(S(=O)(=O)O)c(N)c4c3O)c(C)c2)ccc1/N=N/c1ccc2c(S(=O)(=O)O)cc(S(=O)(=O)O)c(N)c2c1O`, for which the inhibition in assay [1] was found to be 80.8%.

As to `Nc1nc(O)c2c(n1)NCC(CNc1ccc(C(=O)N[C@@H](CCC(=O)O)C(=O)O)cc1)N2` (some centres undefined), in assay [1], the inhibition is -7.59%.

For the compound `Cc1cnc(-c2cnc(NCCNc3ccc(C#N)cn3)nc2-c2ccc(Cl)cc2Cl)[nH]1`, the inhibition in assay [1] was 3.11%.

As for `CN1C(=O)c2c(nn(Cc3ccc(-c4cccc(F)n4)cc3)c2Nc2ccccc2)N2C1=N[C@@H]1CCC[C@@H]12`, the inhibition in assay [1] came to -2.77%.

Source of the values: ChEMBL document CHEMBL4808148, “HDAC6 screening dataset using tau-based substrate in an enzymatic assay yields selective inhibitors and activators” (2021).
